Reference: PubChem BioAssay (NCATS)
Several values for one entry are separate records, joined by “and”; a condition that tells them apart may be missing. Equal values may be shown once. Results filed as inconclusive are left out. The source holds several records for some structures; these can differ, active in one and inactive in another. Activity calls are given as the source filed them. The call rests on the fitted dose curve; in most records, active means well fitted curve in the direction sought with a large enough effect; inconclusive means small, poorly fitted or top-dose-only effect, or another doubt; inactive means no such curve, though single readings can be large; an effect the other way counts as inactive or inconclusive.

Molecular target: Guanine nucleotide-binding protein G(i) subunit alpha-1 (Homo sapiens) (UniProt P63096)
Assay: qHTS Assay for Inhibitors of RGS12 GoLoco Motif Activity (Green Fluorophore) (AID 879); further: potency means the concentration at half of the fitted maximal effect;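 on activity, negative = inhibition: 0% = labeled peptide with Gαi1 and full inhibition = labeled peptide alone without protein; negative values mean loss of peptide binding seen as reduced polarization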
Conditions: Galphai1/FITC-RGS12 GoLoco peptide, fluorescence polarization; series mostly up to 57.1 µM; activity, negative = inhibition: at the top concentration
Method in brief: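 Fluorescence polarization assay: 50 nM Gαi1 with 10 nM FITC-labeled RGS12 GoLoco peptide in 10 mM Tris pH 7.5, 150 mM NaCl, 0.1 mM GDP, 0.05% NP40, 10 min at room temperature with compound.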

Chain of Guanine nucleotide-binding protein G(i) subunit alpha-1 (Homo sapiens) (P63096 whole entry, looked up): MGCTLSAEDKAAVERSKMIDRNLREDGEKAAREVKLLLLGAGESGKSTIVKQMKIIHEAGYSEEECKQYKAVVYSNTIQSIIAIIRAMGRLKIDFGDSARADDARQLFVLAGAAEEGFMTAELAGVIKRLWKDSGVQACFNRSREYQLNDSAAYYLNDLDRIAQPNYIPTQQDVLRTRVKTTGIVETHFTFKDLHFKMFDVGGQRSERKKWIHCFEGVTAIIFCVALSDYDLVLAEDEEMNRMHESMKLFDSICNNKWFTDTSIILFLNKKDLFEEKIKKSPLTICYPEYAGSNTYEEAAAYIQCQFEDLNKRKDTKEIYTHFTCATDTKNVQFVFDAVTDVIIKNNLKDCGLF

Row | SMILES | activity, negative = inhibition | Potency
1 | CN1CCN(C2=Nc3ccccc3Oc3ccc(Cl)cc32)CC1 | 2.05% (inactive) | –
2 | C#CCN(C)CCCOc1ccc(Cl)cc1Cl | -18.5% (inactive) | –
3 | C[C@]12CCC(=O)C=C1CC[C@@H]1[C@@H]2C(=O)C[C@@]2(C)[C@H]1CC[C@]2(O)C(=O)CO | 1.81% (inactive) | –
4 | CCC(=O)c1ccc2c(c1)N(CCCN(C)C)c1ccccc1S2 | 2.53% (inactive) | –
5 | C[C@]12C=CC(=O)C=C1CC[C@H]1[C@@H]3C[C@@H](O)[C@](O)(C(=O)CO)[C@@]3(C)C[C@H](O)[C@@]12F | -5.25% (inactive) | –
6 | CCCCNc1c(C(=O)OCC)c(C)nc2c1cnn2CC | -6.56% (inactive) | –
7 | O=C1NCN(c2ccccc2)C12CCN(CCCC(c1ccc(F)cc1)c1ccc(F)cc1)CC2 | -13.8% (inactive) | –
8 | Cc1nc2sccn2c(=O)c1CCN1CCC(=C(c2ccc(F)cc2)c2ccc(F)cc2)CC1 | 13.3% (inactive) | –
9 | CCOC(=O)c1cnc2c(cnn2CC)c1NN=C(C)C | -4.78% (inactive) | –
10 | CCCC(C(=O)OCCN(CC)CC)(c1ccccc1)c1ccccc1 | -19.5% (inactive) | –
11 | CCc1cccc(N(C)C(N)=Nc2cccc3ccccc23)c1 | 7.07% (inactive) | –
12 | O=C(CCNNC(=O)c1ccncc1)NCc1ccccc1 | -16.3% (inactive) | –
13 | C[n+]1cc2c3c(ccc2c2ccc4cc5c(cc4c21)OCO5)OCO3 | – | 12600 nM (active)
14 | c1cc(CN2CCCCC2)cc(OCCCNc2nc3ccccc3s2)c1 | -9.41% (inactive) | –
15 | FC(F)(F)c1ccccc1-n1ccnc1 | 4.92% (inactive) | –
16 | CN(C)CC/C=C1\c2ccccc2COc2ccccc21 | -0.0567% (inactive) | –
17 | N[C@@H](COP(=O)(O)O)C(=O)O | -16.4% (inactive) | –
18 | CN(C)CCOC(=O)COc1ccc(Cl)cc1 | 5.32% (inactive) | –
19 | CN(C)CCCN1c2ccccc2Sc2ccc(C(F)(F)F)cc21 | -20.4% (inactive) | –
20 | c1cnc(N2CCN(Cc3ccc4c(c3)OCO4)CC2)nc1 | -22.4% (inactive) | –
21 | CC(C)[N+](C)(CCOC(=O)C1c2ccccc2Oc2ccccc21)C(C)C | -13.5% (inactive) | –

Molecular target: Cytochrome P450 3A4 (Homo sapiens) (UniProt P08684)
Assay: qHTS Assay for Inhibitors and Substrates of Cytochrome P450 3A4 (AID 884); further: on the % scale 0 is the no-effect control and ±100 the full control effect; nearly all actives have a fitted effect of over 50% in size
Conditions: recombinant CYP3A4, Luciferin-PPXE luminescence; series mostly up to 57.1 µM; activity change, negative = inhibition: at the top concentration
Method in brief: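 20 nM human CYP3A4 with 25 uM Luciferin-PPXE (at KM) in 200 mM KPO4, preincubated 10 min with compound; NADPH regeneration started a 60 min RT reaction. Luciferin detected by luminescence, normalized to 57 uM ketoconazole as full inhibition.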

Chain of Cytochrome P450 3A4 (Homo sapiens) (P08684 whole entry, looked up): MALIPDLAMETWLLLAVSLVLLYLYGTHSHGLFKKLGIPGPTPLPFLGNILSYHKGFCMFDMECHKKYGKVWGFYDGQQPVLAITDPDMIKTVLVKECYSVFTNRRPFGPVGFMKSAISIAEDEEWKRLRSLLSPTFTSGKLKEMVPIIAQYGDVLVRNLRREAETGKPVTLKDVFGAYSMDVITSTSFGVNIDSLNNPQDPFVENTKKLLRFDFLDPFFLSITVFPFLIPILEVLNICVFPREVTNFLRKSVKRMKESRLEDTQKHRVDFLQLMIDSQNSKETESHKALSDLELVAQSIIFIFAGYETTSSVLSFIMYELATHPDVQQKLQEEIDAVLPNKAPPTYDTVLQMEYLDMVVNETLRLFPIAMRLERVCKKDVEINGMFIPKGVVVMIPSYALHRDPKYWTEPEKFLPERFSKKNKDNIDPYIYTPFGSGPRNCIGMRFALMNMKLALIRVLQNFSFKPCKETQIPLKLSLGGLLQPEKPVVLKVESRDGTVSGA

Row | SMILES | activity change, negative = inhibition
22 | CCCNC(C)C(=O)Nc1ccccc1C (centres undefined) | -25.9% (inactive)
23 | Nc1c2c(nc3ccccc13)CCCC2O (centres undefined) | -0.293% (inactive)
24 | CC(=O)OC(C)C[N+](C)(C)C (centres undefined) | -8.82% (inactive)
25 | CCCCCN(CCCCC)C(=O)C(CCC(=O)O)NC(=O)c1ccc(Cl)c(Cl)c1 (centres undefined) | -21.1% (inactive)
26 | CCCN(CCC)C(=O)C(CCC(=O)O)NC(=O)c1ccccc1 (centres undefined) | -9.45% (inactive)
27 | CC(C)NCC(O)c1cc(O)cc(O)c1 (centres undefined) | -17.9% (inactive)
28 | CC(C)(Oc1ccc(CCNC(=O)c2ccc(Cl)cc2)cc1)C(=O)O | -7.54% (inactive)
29 | CN(C)CCN(Cc1cccs1)c1ccccn1 | -16.2% (inactive)
30 | Fc1ccc(C(c2ccc(F)cc2)N2CCN(C/C=C/c3ccccc3)CC2)cc1 | 15.8% (inactive)
31 | C=CCc1ccccc1OCC(O)CNC(C)C (centres undefined) | 12% (inactive)

Molecular target: Cytochrome P450 3A4 (Homo sapiens) (UniProt P08684)
Assay: qHTS Assay for Activators of Cytochrome P450 3A4 (AID 885); further: nearly all actives have a fitted effect of over 65% in size
Conditions: recombinant CYP3A4, Luciferin-PPXE luminescence, 60 min; series mostly up to 57.1 µM; activity change, positive = activation: at the top concentration
Method in brief: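 Steps: enzyme/substrate mix dispensed; compound added, 10 min RT; NADPH regeneration solution added, 60 min RT; luciferin detection buffer stops reaction; 20 min later luminescence measured.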

Row | SMILES | activity change, positive = activation | Potency
32 | CCCCCCCC/C=C\CCCCCCCC(=O)NCc1ccc(O)c(OC)c1 | -70.8% (inactive) | –
33 | CN1CCN(C2=Nc3ccccc3Oc3ccc(Cl)cc32)CC1 | – | inactive
34 | C[C@]12CCC(=O)C=C1CC[C@@H]1[C@@H]2C(=O)C[C@@]2(C)[C@H]1CC[C@]2(O)C(=O)CO | -55.6% (inactive) | –
35 | C[C@]12C=CC(=O)C=C1CC[C@H]1[C@@H]3C[C@@H](O)[C@](O)(C(=O)CO)[C@@]3(C)C[C@H](O)[C@@]12F | -41.7% (inactive) | –
36 | CCCCNc1c(C(=O)OCC)c(C)nc2c1cnn2CC | -66.1% [at 25.6 µM] (inactive) | –
37 | O=C1NCN(c2ccccc2)C12CCN(CCCC(c1ccc(F)cc1)c1ccc(F)cc1)CC2 | -35.3% (inactive) | –
38 | Cc1nc2sccn2c(=O)c1CCN1CCC(=C(c2ccc(F)cc2)c2ccc(F)cc2)CC1 | -41.8% (inactive) | –
39 | CCOC(=O)c1cnc2c(cnn2CC)c1NN=C(C)C | -83.3% (inactive) | –
40 | CCCC(C(=O)OCCN(CC)CC)(c1ccccc1)c1ccccc1 | – | inactive
41 | O=C(CCNNC(=O)c1ccncc1)NCc1ccccc1 | -88.5% (inactive) | –
42 | C[n+]1cc2c3c(ccc2c2ccc4cc5c(cc4c21)OCO5)OCO3 | – | inactive
43 | c1cc(CN2CCCCC2)cc(OCCCNc2nc3ccccc3s2)c1 | -49.7% (inactive) | –
44 | N[C@@H](COP(=O)(O)O)C(=O)O | -38% (inactive) | –
45 | CN(C)CCOC(=O)COc1ccc(Cl)cc1 | -39.2% (inactive) | –
46 | c1cnc(N2CCN(Cc3ccc4c(c3)OCO4)CC2)nc1 | – | inactive

Molecular target: Cytochrome P450 2D6 (Homo sapiens) (UniProt P10635)
Assay: qHTS Assay for Inhibitors and Substrates of Cytochrome P450 2D6 (AID 891); further: nearly all actives have a fitted effect of over 60% in size; further: potency means the concentration at half of the fitted maximal effect;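 on activity change, negative = inhibition: luciferin methyl ether substrate demethylated by CYP2D6 with NADPH regeneration; on the % scale 0 is the no-effect control and ±100 the full control effect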
Conditions: recombinant CYP2D6, luciferin-ME EGE luminescence; series mostly up to 57.1 µM; activity change, negative = inhibition: at the top concentration
Method in brief: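 Human CYP2D6 (5 nM) with 30 uM Luciferin-ME EGE (at Km) in 100 mM KPO4, compound preincubated 10 min, then NADPH regeneration system for 60 min at room temperature. Luciferin read by luminescence; normalized to 1.43 uM quinidine.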

Chain of Cytochrome P450 2D6 (Homo sapiens) (P10635 whole entry, looked up): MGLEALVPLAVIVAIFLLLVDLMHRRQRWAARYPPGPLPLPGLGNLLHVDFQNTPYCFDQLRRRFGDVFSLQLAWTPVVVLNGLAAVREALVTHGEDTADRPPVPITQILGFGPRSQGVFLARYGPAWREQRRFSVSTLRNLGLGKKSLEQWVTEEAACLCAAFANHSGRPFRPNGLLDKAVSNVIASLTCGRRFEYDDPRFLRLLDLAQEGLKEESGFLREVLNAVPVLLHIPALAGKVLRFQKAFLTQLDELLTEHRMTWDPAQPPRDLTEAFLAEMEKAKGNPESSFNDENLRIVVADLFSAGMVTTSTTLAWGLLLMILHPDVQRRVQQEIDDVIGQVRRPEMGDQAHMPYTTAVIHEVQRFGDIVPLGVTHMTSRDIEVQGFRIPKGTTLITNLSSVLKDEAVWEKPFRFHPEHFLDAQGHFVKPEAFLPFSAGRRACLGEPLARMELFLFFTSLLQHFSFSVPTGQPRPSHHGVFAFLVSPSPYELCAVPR

Row | SMILES | Potency
47 | CCCCCCCC/C=C\CCCCCCCC(=O)NCc1ccc(O)c(OC)c1 | 3.16 µM (active)
48 | C#CCN(C)CCCOc1ccc(Cl)cc1Cl | 2 µM (active) and 398 nM (active)
49 | CCC(=O)c1ccc2c(c1)N(CCCN(C)C)c1ccccc1S2 | 2 µM (active)
50 | CCCCNc1c(C(=O)OCC)c(C)nc2c1cnn2CC | inactive and 199 nM (active)
51 | O=C1NCN(c2ccccc2)C12CCN(CCCC(c1ccc(F)cc1)c1ccc(F)cc1)CC2 | 1.58 µM (active)
52 | Cc1nc2sccn2c(=O)c1CCN1CCC(=C(c2ccc(F)cc2)c2ccc(F)cc2)CC1 | 10 µM (active)
53 | CCCC(C(=O)OCCN(CC)CC)(c1ccccc1)c1ccccc1 | 63.1 nM (active) and 15.8 nM (active)
54 | CCc1cccc(N(C)C(N)=Nc2cccc3ccccc23)c1 | 0.199 µM (active)
55 | FC(F)(F)c1ccccc1-n1ccnc1 | 6.31 µM (active)
56 | CN(C)CC/C=C1\c2ccccc2COc2ccccc21 | 3.16 µM (active) and 3.98 µM (active)
57 | CN(C)CCCN1c2ccccc2Sc2ccc(C(F)(F)F)cc21 | 794 nM (active) and 398 nM (active)
58 | c1cnc(N2CCN(Cc3ccc4c(c3)OCO4)CC2)nc1 | 0.199 µM (active)
59 | CC(C)[N+](C)(CCOC(=O)C1c2ccccc2Oc2ccccc21)C(C)C | 1.26 µM (active)
